In PubChem BioAssay (NCI):
The panel holds about 83,000 compounds, 20% with a hit somewhere; the sample as a whole holds those more often.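 Cells were grown in 96-well plates and exposed to the test compound at a single concentration for 48 hours; results are reported as percent growth, with values below 10 considered active.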 Calls of active or inactive are those of the source.

Test system: LOX IMVI melanoma
Assay: NCI-60 one-dose screen, 48 h (100 = growth as untreated, 0 = no growth, -100 = all killed)
Settings: 10 µM
Method: Growth inhibition of the LOX IMVI human tumor cell line is measured as a screen for anti-cancer activity. Cells are grown in 96 well plates and exposed to the test compound for 48 hours. Compounds are tested at a single concentration, which is 10^-5 M for most compounds. The reported endpoint is percent growth (GI% or GIPRCNT), where numbers from 0 - 100% represent growth inhibition, and numbers from -100% - 0 represent cell death. For example, a value of 40 represents 60% growth inhibition. A value of 0 means no net growth occurred over the course of the experiment. A value of -40 indicates 40% of cells at the beginning of the experiment died by the end of the experiment. A value of -100 means all cells are dead at the end of the experiment.
NCI-60 Human Tumor Cell Lines Screen was performed using the standard one-dose NCI protocol, which is described in more detail at https://dtp.cancer.gov/discovery_development/nci-60/default.htm.
Compounds with GIPRCNT values below 10 were considered active. Activity score was based on GIPRCNT using the following formula: […]
Score is 0 for GIPRCNT values of 100 or above, 50 for GIPRCNT values of 0, and 100 for GIPRCNT values of -100.

SMILES	growth
O=c1[nH]n(C(=S)N/N=C/c2ccc(F)cc2)c(=O)c2ccccc12	-24.9% (active)
O=C(NO)c1ccc(CNC(=O)[C@H]2Cc3c([nH]c4ccccc34)[C@H](c3ccccc3)N2)cc1	19.6% (inactive)
COc1ccc(/C(C)=N/N=C2C(=O)N(C)c3ccc(Br)cc32)cc1S(N)(=O)=O	74.6% (inactive)
COc1cc(C2CC(c3ccc(C)cc3)=Nc3c(N)nc(N)nc3N2)ccc1Oc1nc(Nc2ccc(F)cc2)nc(N(C)C)n1 (stereo not given)	-77.8% (active)
CC(=O)OC[C@@]1(C)C2CC[C@]3(C)C(CC=C4C5CC(C)(C)CC[C@]5(C(=O)Nc5ccccc5)CC[C@]43C)[C@@]2(C)C[C@@H](OC(C)=O)[C@@H]1OC(C)=O (stereo not given in full)	3.23% (active)
CCOC(=O)c1c(CSc2ccccc2)n(C)c2cc(CN(C)C)c(O)c(CN(C)C)c12	22.2% (inactive)
Cc1noc2c(Cc3ccccc3)nn(CC(=O)N/N=C/c3ccc(Br)cc3)c(=O)c12	45.9% (inactive)
COc1ccc2nc(Cl)c(-c3cc(-c4ccccc4)nc(=S)[nH]3)cc2c1	60.3% (inactive)
Nc1nc(Nc2ccc(Cl)cc2)nn1Cc1cccc(Br)c1	13.7% (inactive)
C/C(=C\CSc1ccccc1C(=O)O)CCCC(C)CCCC(C)CCCC(C)C (stereo not given)	26.3% (inactive)
O=C(Nc1cccc(C(F)(F)F)c1)c1cncc(C#Cc2cnc3cccnn23)c1	22.1% (inactive)
C=C(C)[C@@H]1CC[C@]2(COP(=O)(OCC)OCC)CC[C@]3(C)[C@H](CC[C@@H]4[C@@](C)(CCCN)[C@H](C(=C)C)CC[C@]43C)[C@@H]12	1.01% (active)
CCOC(=O)C1=C(N)N(c2ccccc2)C2=C(C(=O)CC(C)(C)C2)C1c1ccccc1OC (stereo not given)	101% (inactive)
Clc1ccc(/C=N/Nc2ncnc3sc4c(c23)CCN(Cc2ccccc2)C4)cc1	-52.1% (active)
CNC(=O)c1cc(-c2ccc(NC(=O)Nc3ccc(C)cc3)cc2)nc2cccnc12	101% (inactive)
COC(=O)C[C@](O)(CCCC(C)(C)O)C(=O)O[C@H]1C(OC)=C[C@@]23CCC(=O)N2CCc2cc4c(cc2[C@@H]13)OCO4	78% (inactive)
OCCNc1oc(-c2ccccc2)nc1[P+](c1ccccc1)(c1ccccc1)c1ccccc1	2.03% (active)
COc1ccc(CN2[C@H](C(=O)NCCCCCCC(=O)NO)Cc3c([nH]c4ccccc34)[C@H]2C2CC2)cc1	-100% (active)
CN1CCc2c(sc3ncnc(N/N=C/c4cn(-c5ccccc5)nc4-c4ccc(Cl)cc4)c23)C1	-65.7% (active)
CCCSc1nc(NC2CC2)c(C#N)c(-c2ccc(OC)cc2)n1	93.9% (inactive)

SMILES	growth
CCCn1c(=O)c2[nH]c(-c3ccc(OCc4nc5ccc(C#N)cc5[nH]4)cc3)nc2n(CCC)c1=O	46.5% (inactive)
O=C(COc1ccc(NC(=O)Nc2ccc(Cl)cc2)cc1)N=Nc1c(O)[nH]c2ccc([N+](=O)[O-])cc12	13.9% (inactive)
COc1cnc2c(c1)C(=O)c1c-2n(CCCNC(C)C)c(=O)c2cc(OC)c(OC)cc12	-88.2% (active)
O=C(Nc1nc2ccccc2s1)c1ccc(Br)cc1	82.9% (inactive)
CN1CCN(Cc2ccc(C(=O)Nc3cccc(Nc4ccc5c(O)cccc5n4)c3)cc2C(F)(F)F)CC1	-100% (active)
Cc1ccc(-c2ccc(SCC(=O)Nc3ccc(Cl)c(C(F)(F)F)c3)nn2)cc1	33.9% (inactive)
CO[C@@H]1CSSC1Cn1nc(-c2ccc(Oc3ccccc3)cc2)c2c(N)ncnc21 (stereo not given in full)	39.4% (inactive)
CC(=O)c1ccc(NC(=O)NCn2c(=O)[nH]c3ccccc3c2=O)cc1	92.8% (inactive)
O=C(Nc1ccc(F)c(Cl)c1)c1cc(-c2ccc(F)cc2F)ccc1O	-57.2% (active)
COc1ccc(/C(CSc2nnc(-c3c[nH]c4ccccc34)n2-c2ccccc2)=N/O)cc1	-78.2% (active)
c1ccc(C(=C(c2ccc(OCCN3CCCCC3)cc2)c2ccc(OCCN3CCCCC3)cc2)C2CCCC2)cc1	-100% (active)
COc1ccc(CCN2C(=O)/C(=C/c3csc(C#N)n3)SC2=S)cc1	-78.5% (active)
COc1ccc(-c2nc(S(=O)(=O)c3ccccc3)c(S(C)(=O)=O)o2)cc1	-85.3% (active)
C/C(=N\NC(N)=S)c1ccc(Nc2nc(SC(C)C)nc(-c3ccccc3)c2C#N)cc1	29.8% (inactive)
C=C(c1ccc(OC)c(N)c1)c1cc(C)nc2ccccc12	10.3% (inactive)
CN(C)c1ccc(/C=C/c2nc3ccccc3c(=O)n2CC(=O)Nc2ccccc2)cc1	1.57% (active)
COc1ccc2cc([C@H](C)C(=O)NCc3ccccc3)ccc2c1	43% (inactive)
NS(=O)(=O)c1ccc(NC(=O)CSc2ccc(-c3ccccc3)nn2)c(Br)c1	42.6% (inactive)
Cc1ccn2c(C(=O)c3ccc(Br)cc3)cc(-c3cc(-c4ccc(N(C)C)cc4)c(C#N)c(N)n3)c2c1	30.7% (inactive)
CO[C@H]1CSS[C@@H]1Cn1nc(-c2ccc(Oc3ccccc3)cc2)c2c(N)ncnc21	36.8% (inactive)
